Sampled rows, rich in hits. Any-hit rate of the full collection: about 3.2%.
p53 reactivation: mutant p53 re-activation in reporter cells; H1299 p53-A138V BP100-luciferase reporter, luminescence, 24 h; Potency, µM (titrated, usually from 92.2 µM), inactives show top-dose activity change, positive = activation, usual class: activators; actives 0.063% (n = 320,000); further: potency means the concentration at half of the fitted maximal effect; % of control where 0% means no effect; nearly all actives have a fitted effect of over 45% in size
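H1299 (p53-null), stable ts p53-A138V + BP100-Luc; 1000 cells/well, Opti-MEM/10% FBS; cpd 4 pt, 1:5; 24 h, 37 deg C, 5% CO2; detection reagent 10 min RT; luminescence.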
A549 viability: kills or reduces viability of A549 cells in Nrf2 counter-screen. AID 504648. A549 ARE-Fluc cells, CellTiter-Fluor viability, 18-24 h. actives 0.16% (n = 390,000). Potency, µM (titrated, usually from 46 µM), inactives show top-dose activity change, negative = cytotoxicity, actives largely listed as inhibitors; further: potency means the concentration at half of the fitted maximal effect; on the % scale 0 is the no-effect control and ±100 the full control effect
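Cytotoxicity counterscreen: CellTiter-Fluor fluorescence was measured in A549 ARE_Fluc cells after 18-24 h of compound exposure in a concentration series. The subsequent BugLite luminescent read reports ARE-luciferase activity.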
BRCA1 expr up: activators of BRCA1 expression; actives 1.1% (n = 380,000); AID 624202; Potency, µM (titrated, usually from 46.1 µM), for inactives: top-dose activation, hits mostly activators; MCF7-BRCA1-FFLuc reporter, luminescence, 48 h; response scale: scaled: vehicle 0%, 10 µM genistein 100%; further: potency means the concentration at half of the fitted maximal effect; nearly all actives have a fitted effect of over 80% in size
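MCF7 cells carrying a BRCA1-firefly luciferase reporter (2000 cells/well, phenol-red free MEM) were attached for 2 h at 37 °C, then given compounds for 48 h. Luminescence was read 15 min after luciferase reagent; activity normalized to genistein (10 microM) and DMSO.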
Nrf2 ARE act: activators of Nrf2 (ARE) signaling | AREc32 ARE-luciferase reporter (MCF7-derived line), luminescence, 24 h | actives 0.31% (n = 410,000) | Potency, µM (top dose mostly 46.1 µM), inactives show at the top dose activation, hits mostly activators; further: potency means the concentration at half of the fitted maximal effect; % of control where 0% means no effect; nearly all actives have a fitted effect of over 65% in size
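For detection, Steady-Glo was added and plates sat 30 min at RT; before that, AREc32_Fluc cells grown overnight in OPTI-MEM/5% FBS had been treated with 23 nL compound for 24 hr at 37 deg C.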
IL-2 act: IL-2 activation. IL-2 activation reporter assay, cell-based qHTS; stimulated with anti-CD3/CD4/CD28 beads; in transgenic mouse T cells. activation, % (series mostly up to about 46 µM). actives 0.065% (n = 360,000). AID 652025; in the data active means activation above about 50%; inconclusive means mostly about 30% to 49%; further: 0% is about no effect
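Unstimulated transgenic mouse T cells; 60-min compound exposure; bead-based TCR/CD4/CD28 stimulation; 18 h culture, 37 degrees C; dual fluorescence (EGFP, DsRed) plate cytometry.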
Nrf2 block: blocks Nrf2 signaling | A549 ARE-Fluc reporter, luciferase luminescence, 18-24 h | Potency, µM (top dose mostly 46 µM), inactives show top-dose activity change, negative = inhibition, actives largely listed as inhibitors | actives 2.1% (n = 360,000); further: potency means the concentration at half of the fitted maximal effect; on the % scale 0 is the no-effect control and ±100 the full control effect; nearly all actives have a fitted effect of over 60% in size
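Two sequential reads on A549 ARE_Fluc cells exposed to compound for 18-24 h: a CellTiter-Fluor fluorescence read for viability, then a luciferase luminescence read for Nrf2/ARE activity.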
* hit, by the source's call; u = inconclusive; x = not tested or not shown; [ ] = remark or other dose. Unless noted, the call rests on the fitted dose curve; in most records, active means well fitted curve in the direction sought with a large enough effect; inconclusive means small, poorly fitted or top-dose-only effect, or another doubt; inactive means no such curve, though single readings can be large; an effect the other way counts as inactive or inconclusive.

SMILES	p53 reactivation	A549 viability	BRCA1 expr up	Nrf2 ARE act	IL-2 act	Nrf2 block
Cc1ccc(-c2cc(C(=O)NCc3cccs3)no2)cc1	u	12%	4.5µM*	0%	-1	24%
Cc1cccc(-c2nc3c(cnn3-c3ccccc3)c(=O)n2-c2cccc(Cl)c2)c1	x	8%	x	4%	x	-11%
CCc1nn2c(=O)cc(COC(=O)c3cccc(NC(=O)c4ccccc4C)c3)nc2s1	x	-18%	x	0%	x	x
COc1ccc(CNC(=O)Cn2c(=O)c3cccn3c3ccccc32)cc1	x	0%	x	0%	x	12µM*
CCN(C(=O)Cc1c(C(=O)O)c(C)cn1C)c1cccc(Cl)c1	x	-1%	x	-1%	x	x
CCCCCCn1c(N2CCN(c3ccccc3)CC2)nc2c1c(=O)[nH]c(=O)n2C	-19%	u	-70%	2%	0	21µM*
CCc1ccc(-n2nnc(-c3nsc(NC(=O)c4ccccc4Cl)n3)c2C)cc1	x	-5%	-7%	5%	x	18µM*
CCC(C)c1ccccc1NC(=O)COC(=O)c1ccc2[nH]c3c(c2c1)CCCC3 (configuration not stated)	2%	u	-80%	2%[9.22 µM]	-1	21µM*
Cc1csc2c(N3CCN(C(=O)Nc4ccccc4)CC3)ncnc12	-4%	-3%	-28%	4%	0	8.2µM*
CCN(C(=O)Cn1nnc2sc(-c3ccccc3)cc2c1=O)c1cccc(C)c1	x	11%	x	4.5µM*	x	26%
COc1cccc(/C=C/C(=O)OCC(=O)c2ccccc2)c1OC	u	-3%	11µM*	5%	1	u
Cc1cc(NC(=O)CCNS(=O)(=O)c2cccc3nsnc23)ccc1Br	x	0%	-2%	3%	x	0%[9.27 µM]
COc1ccc2c(c1)CC(C(=O)NCCc1ccc(S(N)(=O)=O)cc1)CO2 (configuration not stated)	x	6%	x	-1%	x	x
O=C(NCC1CCCO1)c1ccc(COc2ccc(Br)cc2)cc1 (configuration not stated)	8%	-3%	3%	2%	0	16µM*
COc1ccc2c(c1OC)C(=O)OC2c1ccc(O)cc1 (configuration not stated)	x	-6%	-1%	x	x	u
COc1ccc2nc(NC(=O)C3CCN(S(=O)(=O)c4cccc5nsnc45)CC3)sc2c1	-1%	-20%	-56%	0%	-3	16µM*
CC(C)Cn1cc(NC(=O)N2CCN(c3cccc(C(F)(F)F)c3)CC2)c2ccccc2c1=O	x	-5%	-41%	0%	x	-17%
COc1ccccc1N(C)S(=O)(=O)c1ccc(C(=O)Nc2cccc(Br)c2)cc1	-1%	-9%	-63%	3%	-1	16µM*
CCN(C(=O)Cn1c(C(=O)OC)cc2oc3ccccc3c21)c1cccc(C)c1	x	3%	x	9%	x	u
CC(=O)N1N=C(c2ccc(C)o2)CC1c1ccc(Br)cc1 (configuration not stated)	13%	17%	10µM*	3%	-3	u
Cc1ccc(CONC(=O)c2ccc(C)cc2)cc1	u	1%	u	0%	-1	u
COc1ccc2nc(/C=N/NC(=O)CCNC(=O)OC(C)(C)C)ccc2c1	u	1%	6.3µM*	4%	-1	15%
Cc1ccc(NC(=O)c2cccc(S(=O)(=O)N3CCN(c4ccc(F)cc4)CC3)c2)nc1	-7%	-5%	-41%	4%	1	23µM*
COCCn1c(C)cc(C(=O)CSc2nnc(C)s2)c1C	x	-2%	-75%	-1%	-2	15µM*
COc1cc(OC)c(C(=O)NCc2ccco2)cc1OC	-18%	-3%	-3%	5%[9.22 µM]	0	-4%
Cc1ccc(S(=O)(=O)N2CCN(c3nc(-n4cncn4)nc4ccccc34)CC2)cc1	x	x	4%	x	x	x
O=C(Nc1nc2ccccc2s1)c1ccc([N+](=O)[O-])o1	u	-5%	-47%	3.5µM*	1	u

Screening results: PubChem, National Center for Advancing Translational Sciences (NCATS)
